TLR4-MyD88 BLA – inhibitors of TLR4-MyD88 association in cells, primary screen, cell-based, HeLa CL3-4, BLA complementation, FRET ratio; AID 861, 2007; inhibition, % at 8.4 µM; 0.18% of 200,000 active; HeLa CL3-4 TLR4/MyD88 BLA complementation; in the data active = inhibition above about 25%;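 note: 0% = vehicle and 100% = reference inhibitor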
Neddyl block – inhibitors of cullin neddylation, primary screen, biochemical, TR-FRET, uHTS, NAE and Ubc12. NEDD8-conjugating enzyme Ubc12 (Homo sapiens) + NEDD8-activating enzyme E1 regulatory …. inhibition, % at 25 µM. 0.58% of 360,000 active. AID 651699, 2012; in the data active = inhibition above about 36%
Target sequence (P61081 whole entry, looked up): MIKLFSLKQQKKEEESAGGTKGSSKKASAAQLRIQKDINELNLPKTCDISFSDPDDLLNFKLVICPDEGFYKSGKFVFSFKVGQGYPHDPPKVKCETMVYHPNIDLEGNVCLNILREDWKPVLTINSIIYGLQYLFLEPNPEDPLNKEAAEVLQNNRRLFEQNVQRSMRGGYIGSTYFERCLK
Target sequence (Q13564 whole entry, looked up): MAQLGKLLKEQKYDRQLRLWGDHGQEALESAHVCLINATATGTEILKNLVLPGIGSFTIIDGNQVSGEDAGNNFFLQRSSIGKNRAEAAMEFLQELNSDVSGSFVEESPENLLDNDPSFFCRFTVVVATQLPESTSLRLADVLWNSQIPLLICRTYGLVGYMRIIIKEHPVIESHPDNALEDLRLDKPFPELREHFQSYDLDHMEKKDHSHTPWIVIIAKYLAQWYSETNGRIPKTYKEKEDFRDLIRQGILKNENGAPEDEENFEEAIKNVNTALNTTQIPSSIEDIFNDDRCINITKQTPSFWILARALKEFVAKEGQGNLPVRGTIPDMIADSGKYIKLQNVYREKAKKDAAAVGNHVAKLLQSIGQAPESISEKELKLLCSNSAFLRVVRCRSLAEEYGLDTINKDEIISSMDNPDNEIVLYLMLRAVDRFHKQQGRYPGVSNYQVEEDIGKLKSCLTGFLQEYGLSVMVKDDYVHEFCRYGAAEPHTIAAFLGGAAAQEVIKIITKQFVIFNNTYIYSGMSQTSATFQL
NOD2-RIPK2 inh – NOD2-RIPK2 binding disruptors in cells, primary screen, fluorescence, CHO cells, BLA complementation | CCF4 ratio | inhibition, % at 4.98 µM | 0.38% of 360,000 active | AID 624267, 2012; in the data active = inhibition above about 21%;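 note: 0% = vehicle only and 100% = reference blocker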
GC-A act – GC-A stimulated cGMP production enhancers – HEK293 GC-A cells, cGMP TR-FRET, EC30 ANP, primary screen; Atrial natriuretic peptide receptor 1 (Homo sapiens), P16066; 0% at EC30 ANP, 100% saturating ANP; activation, % at 10 µM; 0.14% of 370,000 active; AID 1671463, 2021; in the data active = activation above about 40%
GC-B act – human GC-B receptor activators, primary screen, HEK293 GC-B cells, cGMP TR-FRET, EC30 CNP; Atrial natriuretic peptide receptor 2 (Homo sapiens), P20594; 0% at EC30 CNP, 100% saturating CNP; activation, % at 10 µM; 0.11% of 370,000 active;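 active = activation at 10 µM reaching about 35% in either raw or pattern-adjusted values, limit read from the data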
TLR9-MyD88 block – inhibitors of TLR9-MyD88 association in cells, primary screen, cell-based, CHO, BLA complementation, fluorescence; 0.21% of 340,000 active; Toll-like receptor 9 (Homo sapiens) + Myeloid differentiation primary response protein …; CCF4 FRET ratio; inhibition, % at 4.98 µM;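 active = inhibition above the mean over all tested compounds plus 3 SD, cut at about 21% in these data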;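 note: 0% = DMSO only wells and 100% = clavulanate BLA inhibitor control wells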
Neddyl conf – blockade of NEDD8 conjugation to cullin – biochemical, TR-FRET, single concentration, confirmation; TR-FRET cullin neddylation biochemical assay; shares compounds with Neddyl block; 13% of 1,800 active; calls only at 25 µM; in the data active = inhibition above about 40%;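 note: neddylation substrate is the cullin 1 ring ligase complex with SKP2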
* marks the source's active call; other numbers are inactive results; i = inactive; x = not tested or not shown; + = active, no number. Sampled rows, rich in hits. Any-hit rate of the full collection: about 1.2%.

SMILES	TLR4-MyD88 BLA	Neddyl block	NOD2-RIPK2 inh	GC-A act	GC-B act	TLR9-MyD88 block	Neddyl conf
CCN1CCCC1CNC(=O)c1ccc2c(=O)n(CCOC)c(=O)[nH]c2c1 (configuration not stated)	-20.4	44.1*	-8.1	1.5	1.2	-3.4	i
CC1(C(=O)NS(=O)(=O)c2cccc(C#N)c2)CCN1C(=O)CC1CCCCC1 (configuration not stated)	x	3.2	6.7	5.0	-2.7	x	x
O=C(NCC1CCCO1)c1ccc2c3n(nc2c1)-c1ccccc1CO3 (configuration not stated)	x	42.1*	1.7	-0.6	3.6	1.2	i
O=C(NCc1cccc(C(F)(F)F)c1)N1CCN(C(=O)c2ccccc2)CC1	x	7.2	0.7	-0.1	1.1	1.6	x
CCCCC(=O)Nc1cccc(-c2nc3ncccc3o2)c1C	x	38.1*	-6.8	-0.2	1.3	-5.5	i
COc1cc(/C=N/n2nnnc2N)cc(OC)c1OC	x	39.1*	-2.5	1.3	0.0	-17.0	i
CCCc1ccc(Oc2cn[nH]c2-c2ccc(O)cc2O)cc1	-0.4	4.2	-1.9	40.1*	1.4	-0.5	x
CCNC(=O)C(=O)c1c(-c2ccccc2)[nH]c2ccccc12	6.0	-11.2	0.8	3.8	1.1	-14.1	x
Cn1c(=O)[nH]c(=O)c2c1nc(N1CCCCC1)n2C/C=N/NC(=O)c1cc(Br)ccc1O	x	45.7*	-7.3	-1.2	-1.2	4.6	x
CCCOc1ccc(C(=O)NC(=S)N2CCN(c3cc4c(cc3F)c(=O)c(C(=O)O)cn4CC)CC2)cc1	x	40.3*	-7.9	-3.3	-3.7	-0.6	i
COc1ccc(NC(=S)N/N=C2\CC(C)(C)Oc3ccc(O)cc32)cc1	0.2	40.8*	3.0	-1.5	-8.8	11.9	i
Cc1c(C)c2ccc(OC(C)C(=O)NCCCN3CCOCC3)c(C)c2oc1=O (configuration not stated)	x	46.0*	-9.3	0.0	3.9	9.1	i
CCC(=O)Nc1nc2n(n1)C(c1ccc(OC)cc1)C=C(c1ccccc1)N2 (configuration not stated)	14.4	x	x	x	x	x	x
Cc1cc(C)c(C#N)c(N2CCOCC2)n1	1.9	46.5*	5.4	1.8	1.0	-1.4	+
Cn1cc(/C=N/NC(=O)c2cc3cc(Br)ccc3o2)c2ccccc21	x	37.2	-2.8	12.8	1.4	x	x
COc1cccc(N=c2oc3cc(O)ccc3cc2C(=O)NCC2CCCO2)c1 (configuration not stated)	-6.7	43.6*	-74.6	22.0	26.5	-52.2	i
O=C(NCCN1CCC(Cc2ccccc2)CC1)C1CCCN(S(=O)(=O)c2ccc([N+](=O)[O-])cc2)C1 (configuration not stated)	x	x	x	-3.1	-5.3	x	x
COc1cccc(CNC(=O)Cn2c(-c3ccccc3)cc(C(C)=O)c2C)c1	x	x	x	-8.5	-12.5	x	x
COc1ncccc1-c1nnn(-c2ccc(Cl)nc2)n1	-6.0	31.0*	-8.5	-5.5	-7.5	-3.1	i
O=[N+]([O-])c1cc(Cl)ccc1-c1nc(-c2ccncc2)no1	13.9	-35.0	5.3	45.7*	-1.5	2.8	x
CC(COc1cccc(C#N)c1)CN1CCC(C(O)(c2ccccc2)c2ccccc2)CC1 (configuration not stated)	x	x	x	-19.7	-15.6	x	x
CCOC(=O)C1CCCN(c2cc(C)nc3cc(-c4ccc(F)cc4)nn23)C1 (configuration not stated)	9.4	57.3*	-6.4	-1.7	-4.1	-9.2	i
COC(=O)c1cn(-c2ccc3c(c2)[C@@]2(CC(=O)N(C)C2c2ccccc2)C(=O)N3CC(C)C)nn1 (some centres not stated)	x	x	x	3.4	-7.6	x	x
COc1ccc2cc3cc(C(=O)NCCc4ccc(OC)c(OC)c4)oc3nc2c1	-2.6	52.5*	1.6	9.7	1.1	-1.3	+
CCCCNC(=O)NCCCN1CCN(c2ccc(F)cc2)CC1	x	x	x	2.7	2.2	x	x
SMILES	TLR4-MyD88 BLA	Neddyl block	NOD2-RIPK2 inh	GC-A act	GC-B act	TLR9-MyD88 block	Neddyl conf
CCc1cc(=O)oc2cc(OS(C)(=O)=O)ccc12	8.1	41.9*	-1.2	-3.9	-4.8	-2.2	x
Cc1cccc(OCC(=O)N/N=C/c2ccc(N(C)C)cc2)c1	-6.6	43.4*	-5.9	-2.6	0.9	-3.2	+
COc1ccc(C=Nn2c(-c3ccc(F)cc3)n[nH]c2=S)cc1OCc1ccccc1	x	x	x	4.2	6.7	x	x
O=C(Nc1cccc2nsnc12)c1ccc(F)cc1	-3.4	34.6	-2.6	15.7	-3.1	6.1	x
CCCCNC(=O)c1nc(C2CCN(S(=O)(=O)c3ccc(S(C)(=O)=O)cc3)CC2)oc1-c1ccccc1	x	14.1	-13.9	0.8	-3.5	x	x
CCc1ccc(C2NC(=S)NC3=C2C(=O)CC(C)(C)C3)cc1 (configuration not stated)	8.2	-99.1	1.6	13.6	5.8	-9.0	x
CN=C1c2cc3cc(OC)ccc3n2CCN1Cc1ccccc1	-2.1	41.0*	3.9	0.0	-4.5	17.8	i
CCCn1c(SCC(=O)N2N=C3/C(=C/c4ccc(OC)cc4)CCCC3C2c2ccc(OC)cc2)n[nH]c1=O (configuration not stated)	-13.4	46.8*	-9.6	-5.2	-11.5	4.0	i
O=C1[C@@H](CCc2ccccc2)[C@@H]2c3ccccc3C=NN2[C@@H]2c3ccccc3C=NN12	x	x	x	-9.1	-12.3	x	x
CCOC(=O)N1CCC(Nc2cc(C)nc3c(-c4ccccc4OC)c(C)nn23)CC1	-2.0	40.3*	-5.8	6.8	11.9	-0.4	i
O=C(Nc1ccc2c(c1)OCO2)O[C@@H]1CC[C@@]23CCCN2C(=O)CCC[C@H]3C1	x	x	x	-0.6	-2.0	x	x
COc1ccc(Nc2oc(COc3ccccc3OC)nc2C#N)cc1	6.3	42.4*	-3.7	8.0	3.4	-2.8	i
CCC(=O)N1CCc2cc(Br)c(S(=O)(=O)N3CCC(C(=O)NCCCOC(C)C)CC3)cc21	x	x	x	-2.5	-2.8	x	x
CN1CCC(C(=O)N2CCCC(C(=O)c3ccc4c5c(cccc35)CC4)C2)CC1 (configuration not stated)	-15.0	41.1*	-8.8	-0.9	-0.4	2.0	i
CC(C)C[C@H]1COc2cc(N3CC[C@H](O)C3)ccc2S(=O)(=O)N1	x	5.7	-2.8	3.7	11.6	x	x

Bioassay records from PubChem.
